# According to PubChem BioAssay (EPA / NIEHS):
# Active and inactive are the calls of the source. How the source made its calls: active means hit-call score of the fitted dose curve at least 0.9, where 1 is the maximum; inactive means score below 0.9.
# Assay: ATG_M_19_CIS: Attagene CIS-FACTORIAL HepG2 Assay for M19 Transcription Factor (Internal Marker) (AID 2282939)
# Conditions: HepG2 Attagene CIS-FACTORIAL M19 internal marker reporter; actives raise or lower the signal
# Method: ATG_CIS is a cell-based, multiplexed-readout assay that uses HepG2, a human liver cell line, with measurements taken at 24 hours after chemical dosing in a 24-well plate.ATG_M_19_CIS is one of 52 assay component(s) measured or calculated from the ATG_CIS assay. It is designed to make measurements of mRNA induction, a form of inducible reporter, as detected with fluorescence intensity signals by Reverse transcription polymerase chain reaction (RT-PCR) and Capillary electrophoresis technology.Data from the assay component ATG_M_19_CIS was analyzed into 1 assay endpoint. This assay endpoint, ATG_M_19_CIS, was analyzed with bidirectional fitting relative to DMSO as the negative control and baseline of activity. Using a type of inducible reporter, measures of mRNA for gain or loss-of-signal activity can be used to understand the background control at the transcription factor-level as they relate to the gene . Furthermore, this assay endpoint can be referred to as a secondary readout, because this assay has produced multiple assay endpoints where this one serves a background control function. To generalize the intended target to other relatable targets, this assay endpoint is annotated to the background measurement intended target family, where the subfamily is internal marker.
# Human liver HepG2 cells are transiently transfected with multiple reporter transcription units (MRTUs) in 6-well plates using FuGene 6 reagent (Roche; 3 ml FuGene/1 mg DNA). The MRTU constructs are regulated by a cis-regulating element (promoter). […] A major difference between the CIS and TRANS system is that in CIS activities of endogenous TFs are measured, whereas the TRANS assay evaluates changes in activities of exogenous, chimeric NR-Gal4 proteins. […] At the end of 24 hour incubation, total RNA was isolated using TriZol reagent (Invitrogen). The isolated RNA is then reverse-transcribed using oligo(dT) primer and Mo-MLV reverse transcriptase (Invitrogen) with DNAse I (Ambion) treatment for 30 min. The one-tenth of the produced cDNA was amplified by PCR using Taq DNA polymerase (Invitrogen) and two reporter sequence-specific primers. The PCR products were fluorescently labeled by primer extension with 6-arboxyfluorescein (6-FAM) 5'-labeled reporter sequence-specific primer (2 min at 95 C, 20 s at 68 C and 10 min at 72 C) and these products were digested with 5U of HpaI (New England Biolabs) for 2h at 37 C. The fragments were purified using Qiaquick PCR columns (Qiagen), analyzed on an ABI 3130xL genetic analyzer (Applied Biosystems) with peak positions identified by using a set of X-rhodamine (ROX)-labeled MapMarker1000 molecular weight standards (BioVentures). The raw capillary electrophoresis data was processed using Attagraph software (Attagene).
Compound,outcome,AC50
CCOC(=O)NC(=S)Nc1ccccc1NC(=S)NC(=O)OCC,inactive,
CCC1CCC(=O)O1 (stereo not given),inactive,
C=COCCCl,inactive,
C[N+](C)(C)CC(=O)[O-],inactive,
CC(C)CCCCCCCOP(=O)(Oc1ccccc1)Oc1ccccc1,inactive,
CC(C)[C@@H](C(=O)O[C@@H](C#N)c1cccc(Oc2ccccc2)c1)c1ccc(Cl)cc1,inactive,
O=[N+]([O-])c1cc([N+](=O)[O-])c2ccccc2c1,inactive,
Oc1ccc(C2(c3ccc(O)cc3)c3ccccc3-c3ccccc32)cc1,inactive,
COCC(=O)N(c1c(C)cccc1C)N1CCOC1=O,inactive,
Cc1ccc(OP(=O)(Oc2ccc(C)cc2)Oc2ccc(C)cc2)cc1 (tested in a mixture with another compound),inactive,
CCOC(=O)COc1ccc(Cl)cc1Cl,inactive,
c1ccc(Nc2ccc3ccccc3c2)cc1,inactive,
CCCCNP(N)(N)=S,inactive,
N#CC(c1ccccc1)c1ccccc1,inactive,
O=C(O)c1cc[c]([Hg][Cl])cc1,inactive,
CN(C)C(=O)C(c1ccccc1)c1ccccc1,inactive,
C=C(Cl)CCl,inactive,
Clc1ccc(-c2ccccc2)cc1,inactive,
O=[N+]([O-])c1cc(C(F)(F)F)c(Cl)c([N+](=O)[O-])c1Cl,inactive,
O=c1c2ccccc2c(=O)c2c1cc(Cl)c1[nH]c3c([nH]c12)c(Cl)cc1c(=O)c2ccccc2c(=O)c13,inactive,

Compound,outcome,AC50
C[N+](C)=CCl,inactive,
O=[N+]([O-])c1ccc(Cl)cc1,inactive,
c1ccc2c(c1)CCCC2,inactive,
N#CCCCl,inactive,
Nc1cc(Cl)cc(Cl)c1,inactive,
Cc1cc(C)c(C2=C(OC(=O)CC(C)(C)C)C3(CCCC3)OC2=O)c(C)c1,inactive,
CCNCC,inactive,
CCCCCCC1CCOC1=O (stereo not given),inactive,
CCOC(=O)C1OC1(C)c1ccccc1 (stereo not given),inactive,
Nc1ccccc1C(=O)Oc1ccc2ccccc2c1,,166 µM (active)
CC(C)(c1cc(Cl)c(O)c(Cl)c1)c1cc(Cl)c(O)c(Cl)c1,inactive,
CCC(C)c1cc([N+](=O)[O-])cc([N+](=O)[O-])c1OC(=O)C=C(C)C (stereo not given),inactive,
[CH3][Sn]([Cl])([Cl])[Cl],inactive,
C=CC(=O)OCC(CC)CCCC (stereo not given),inactive,
C[N+](C)(C)CC(=O)O,inactive,
CCc1cccc(C)c1N(C(=O)CCl)[C@@H](C)COC,inactive,
O=C1C=CC(=O)C=C1,inactive,
COc1ncc(F)c2nc(S(=O)(=O)Nc3c(F)cccc3F)nn12,inactive,
CCOC(=O)N(C)N=O,inactive,
C=C(Cl)Cl,inactive,
